Pf growth 96h: inhibits malaria parasite growth, 96 h. hit rate 6.9% among 320,000. Potency, µM (series often up to 28.7 µM), hits mostly inhibitors. P. falciparum luciferase reporter growth, 96 h
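96 h incubation, 37 C, 5% CO2, of luciferase-reporter P. falciparum-infected RBCs (2% hematocrit, 0.05% parasitemia final) with test compounds; endpoint luminescence.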
AMA1-RON2 inh: inhibitors of Plasmodium falciparum AMA1-RON2 interaction | hit rate 0.2% among 360,000 | AID 720542 | Potency, µM (series often up to 58.2 µM), usual class: inhibitors | AlphaScreen AMA1-biotinylated RON2 peptide binding; further: nearly all actives have a fitted effect of over 45% in size
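AMA1 (3D7) with his tag at 25 nM final met compounds first, then biotinylated RON2 peptide at 25 nM; detection used donor plus acceptor beads, 10 µg/mL apiece, read by AlphaScreen after 30 min at room temperature.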
SARS PLpro yeast: SARS-CoV PLP inhibition in yeast; Potency, µM (doses to about 32.9 µM), most hits filed as activators; S. cerevisiae expressing SARS-CoV PLpro, growth rescue; hit rate 0.19% among 330,000; calls by dose curve; further: nearly all actives have a fitted effect of over 55% in size
HCV inhibitor: HCV inhibition | Huh7.5.1 HCVcc-Cre infection, luciferase reporter, 44 h | AID 651820 | Potency, µM (doses to about 41.8 µM), most hits filed as inhibitors | hit rate 3.4% among 340,000
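Luciferase read-out (15 sec integration) after a 15 min room-temperature substrate step quantifies HCVcc-Cre infection. Cells, 1,000 per well, had compound added 4 h post-plating, then virus at ~0.5 moi, and were cultured 44 h.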
NS1 inh: blocks influenza NS1 protein function; Potency, µM (series often up to 46.1 µM); hit rate 0.4% among 270,000; calls by dose curve; further: actives are rising curves; nearly all actives have a fitted effect of over 50% in size
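OD600 was taken as the measure of yeast growth restored by compound in an NS1-expressing S. cerevisiae strain. Cells had been washed out of glucose medium and diluted 1:100 into galactose -URA medium, pH 6.0.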
Pf growth 48h: P. falciparum growth inhibition at 48 hours (one generation) | P. falciparum luciferase growth in erythrocytes, 48 h | Potency, µM (doses to about 28.7 µM), most hits filed as inhibitors | hit rate 5.9% among 310,000
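Growth was read as firefly luciferase luminescence after a 48 h, 37 C, 5% CO2 exposure of compounds to reporter-bearing P. falciparum cultures (0.1% parasitemia, 2% hematocrit final) in Albumax-supplemented RPMI 1640.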
Large screens that a line does not name were inactive; ! = not active in a repeat. Sampled rows, rich in hits. Any-hit rate of the full collection: about 12%. Unless noted, the call rests on the fitted dose curve; in most records, active means well fitted curve in the direction sought with a large enough effect; inconclusive means small, poorly fitted or top-dose-only effect, or another doubt; inactive means no such curve, though single readings can be large; an effect the other way counts as inactive or inconclusive.

CCCNC(=O)OC[C@H]1O[C@H](CCO/N=C(\C)CCN2CCc3nc(-c4ccccc4)c(-c4ccccc4)cc3C2)C=C[C@@H]1Oc1ccc(OC)cc1	Pf growth 96h 4.7µM, Pf growth 48h 5.9µM (no result: AMA1-RON2 inh)
COC(=O)c1ccc(OC(=O)C23CCC(C)(C(=O)O2)C3(C)C)cc1 (stereo unspecified)	none
N#Cc1c(-c2ccccc2)ccn(Cc2ccccc2Cl)c1=O	Pf growth 96h 15µM, Pf growth 48h inconclusive
Nc1c(C(=O)CSc2nc(-c3ccccc3)cs2)c(=O)[nH]c(=O)n1C1CC1	HCV inhibitor inconclusive (no result: NS1 inh)
CCc1ccc(NC2=CC(=O)CC(C)(C)C2)cc1	none
COc1ccc2c(c1)C(=O)N1[C@H]3c4cc(C)ccc4OC[C@@H]3[C@H](c3ccccc3)[C@]1(C)C(=O)N2	Pf growth 96h inconclusive, HCV inhibitor inconclusive, Pf growth 48h 9.3µM (no result: NS1 inh)
O=C(N/N=C/c1ccc(OCCCF)cc1)c1ccc(C(F)(F)F)cc1	Pf growth 48h inconclusive (no result: NS1 inh)
COc1cc2cc(CN(CCCN3CCOCC3)C(=O)Nc3ccc(F)cc3)c(=O)[nH]c2cc1OC	Pf growth 48h 13µM
COc1cc(C2C(C#N)=C(N)N(c3sc4c(c3C#N)CCCC4)C3=C2C(=O)CC(C)(C)C3)cc(OC)c1OC (stereo unspecified)	Pf growth 96h 11.7µM, Pf growth 48h inconclusive
Cc1c(C(=O)N2CCCCC2)c(S(=O)(=O)NCc2ccc(N(C)C)cc2)c(C)n1C	Pf growth 96h 0.828µM
N#Cc1c(-c2ccc3c(c2)OCO3)csc1N	HCV inhibitor 8.91µM
COc1ccc(Br)cc1[C@H]1[C@@H]2C=CCC[C@@]2(C)C(=O)N1Cc1ccccc1	Pf growth 96h 11.7µM, Pf growth 48h inconclusive
Cc1ccc(OCC(=O)Nc2cccc(S(=O)(=O)N3CCCC3)c2)cc1C	none (no result: Pf growth 96h, SARS PLpro yeast, HCV inhibitor, NS1 inh, Pf growth 48h)
CCOC(=O)Nc1ccc2c(c1)N(C(=O)OCCN(C)C)c1ccccc1CC2	Pf growth 96h 1.5µM!
NC(=S)NN=C1CCC(C2CCCCC2)CC1 (stereo unspecified)	HCV inhibitor inconclusive (no result: Pf growth 96h, SARS PLpro yeast, NS1 inh, Pf growth 48h)
CCn1nc(C)c(CNC(=O)c2cc(COc3cncc(Cl)c3)on2)c1C	HCV inhibitor inconclusive, Pf growth 48h inconclusive
COc1cccc(C2=CC(=O)CC(c3ccco3)C2)c1 (stereo unspecified)	none (no result: Pf growth 96h, SARS PLpro yeast, NS1 inh, Pf growth 48h)
Cc1cccc(C)c1OCc1nnc(SCC(=O)Nc2nccs2)o1	none (no result: Pf growth 48h)
Cc1ccc(-c2cc(C(=O)N/N=C/c3ccco3)[nH]n2)cc1	Pf growth 48h 12µM
Nc1nonc1-n1nnc(C(=O)N/N=C/c2cccc(Cl)c2)c1-c1cccs1	Pf growth 96h 2.33µM, Pf growth 48h 4.65µM
NNC(=O)c1cc(-c2ccc(O)cc2)nc2ccc(Br)cc12	Pf growth 96h inconclusive, Pf growth 48h inconclusive
CCC1Oc2ccc(C)cc2N(CC(=O)NCCCN2CCCCC2CC)C1=O (stereo unspecified)	HCV inhibitor inconclusive
Cc1nonc1OCCN1CCN(c2ccc([N+](=O)[O-])cc2)CC1	Pf growth 96h inconclusive, HCV inhibitor inconclusive, Pf growth 48h inconclusive
COc1ccc(Cn2nnnc2C(c2cc3ccc(OC)cc3[nH]c2=O)N2CCCCCC2)cc1 (stereo unspecified)	Pf growth 48h 9.28µM
CSCCC(NC(=O)COc1ccccc1)C(=O)OCc1ccc([N+](=O)[O-])cc1 (stereo unspecified)	none (no result: SARS PLpro yeast, NS1 inh)
COc1ccc(N(CC(=O)N2CCN(c3ccc(F)cc3)CC2)S(=O)(=O)c2c(C)n[nH]c2C)cc1	none (no result: NS1 inh)
COc1ccc(-c2oc3ccc(N4CCOCC4)cc3c2/C=C/c2ccc(OC)c(OC)c2)cc1	Pf growth 96h 12µM, Pf growth 48h inconclusive
Cc1ccc(C(=O)CSc2nc(N)cc(=O)[nH]2)cc1C	HCV inhibitor inconclusive, NS1 inh inconclusive
CCO[C@H]1OC(C(=O)N2CCOCC2)=C[C@@H](c2coc3ccccc3c2=O)[C@@H]1CCCO	HCV inhibitor 35µM
C/C(=N\NC(=O)c1ccccc1N)c1ccc(NC(=O)Cc2ccccc2)cc1	Pf growth 48h 9.28µM
CCCc1nn2c(=O)cc(CSCC(=O)Nc3nnc(C(C)C)s3)nc2s1	Pf growth 96h 12µM
C[C@H](NC(=O)c1ccco1)C(=O)NNC(=O)COc1cccc(C(F)(F)F)c1	none (no result: Pf growth 96h, NS1 inh, Pf growth 48h)
OCC[C@@H]1C[C@@H](O)[C@H](O)[C@@]2(Cc3ccccc3O2)O1	none
O=C(NCCc1ccccc1)C1CCN(S(=O)(=O)N2CCCC2)CC1	none
CCS(=O)(=O)c1ccc(N=Nc2ccc(O)c3ncccc23)c(OC)c1	Pf growth 96h inconclusive, AMA1-RON2 inh inconclusive, HCV inhibitor inconclusive, Pf growth 48h inconclusive (no result: NS1 inh)
O=C(Nc1ccccc1)C1=C[C@H](c2ccc(Br)cc2)C[C@H](OCc2ccc(CO)cc2)O1	Pf growth 96h inconclusive
Cc1onc(-c2ccccc2Cl)c1C(=O)Nc1ccc(CN2CCCC2)cc1	HCV inhibitor inconclusive, Pf growth 48h inconclusive (no result: Pf growth 96h)
COc1ccc2c(c1)C=C(CN1CCN(C3CCCC3)C(CCO)C1)CO2 (stereo unspecified)	HCV inhibitor inconclusive
CC(C)N(Cc1ccccc1)S(=O)(=O)c1cccs1	none
O=C(COC(=O)c1cc([N+](=O)[O-])ccc1N1CCOCC1)Nc1cccc(F)c1	HCV inhibitor 13µM
COC(C(=O)Nc1ccnn1C1CCN(Cc2ccc(C)s2)CC1)c1ccccc1 (stereo unspecified)	none
Cc1ccc(-c2cc(C(=O)N(C)Cc3cnn(C)c3C)c3cc(Br)ccc3n2)cc1	Pf growth 96h inconclusive, HCV inhibitor inconclusive, Pf growth 48h 9.28µM
CCN(CC)C(=O)c1cccc(-c2csc(C(O)c3cccc(Cl)c3)n2)c1 (stereo unspecified)	none (no result: Pf growth 96h, SARS PLpro yeast, HCV inhibitor, NS1 inh, Pf growth 48h)
CC(C)[C@H](N)C(=O)OCCOCn1cnc2c(=O)[nH]c(N)nc21	Pf growth 96h inconclusive, HCV inhibitor 0.501µM! (no result: SARS PLpro yeast, NS1 inh)
CC(C)n1c(N2CCN(CC(=O)Nc3ccc4c(c3)OCCO4)CC2)nc2ccccc21	Pf growth 96h 5.9µM, HCV inhibitor inconclusive, Pf growth 48h inconclusive
CCc1nn(C(C)C(=O)NC(C)CCc2ccco2)c(=O)c2cc3occc3n12 (stereo unspecified)	HCV inhibitor 10µM
O=C(c1ccccc1)N1CCN(C(=O)c2nn3c(C(F)(F)F)cc(-c4ccccc4)nc3c2Br)CC1	HCV inhibitor inconclusive, Pf growth 48h 8.3µM
Cc1ccc(S(=O)(=O)N2CCC(=O)N(C(COCc3cccc(Cl)c3)C(C)C)CC2)cc1 (stereo unspecified)	Pf growth 96h 10µM, Pf growth 48h 15µM
COCCCNC(=O)c1c[nH]c2ccc(S(=O)(=O)N3CCC4(CC3)OCCO4)cc2c1=O	Pf growth 48h inconclusive (no result: NS1 inh)
O=C(c1ccc(O)cc1)c1ccc(O)cc1O	none
COc1ccc(C2CC(c3ccccc3)=NN2C(=O)COC(=O)C2(C)CC2(Cl)Cl)cc1 (stereo unspecified)	Pf growth 96h 9.3µM, HCV inhibitor inconclusive, Pf growth 48h inconclusive
O=C(Nc1cccc2ncccc12)c1cc([N+](=O)[O-])ccc1Cl	Pf growth 96h 12µM, HCV inhibitor 8.9µM
O=S(=O)(NCc1csc(-c2cccs2)n1)c1cccc(C(F)(F)F)c1	HCV inhibitor inconclusive
CC(=O)c1cnc(-c2ccccn2)s1	Pf growth 96h inconclusive, Pf growth 48h 10.4µM (no result: NS1 inh)
Cc1cccc(Nc2nnc(-c3ccc(N4CCOCC4)c([N+](=O)[O-])c3)c3ccccc23)c1	Pf growth 96h inconclusive, HCV inhibitor 14.1µM, Pf growth 48h 11.7µM

Screens: PubChem, National Center for Advancing Translational Sciences (NCATS)
